Structures are written as SMILES. Inconclusive results are not listed. The source made the active and inactive calls. How the source made its calls: active means hit-call score of the fitted dose curve at least 0.9, where 1 is the maximum; inconclusive means response in the unintended direction; inactive means score below 0.9.

The target in experiment [1] is bovine Estrogen Receptor (ER), ESR1 (gene 407238) (UniProt P49884). In words: NVS_NR_bER: NovaScreen (NVS) Nuclear Receptor Binding Assay for bovine Estrogen Receptor (ER) (AID 2283345).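 Further: actives lower the bound radioligand count which means they displace the ER ligand.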 In a few lines: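 Cell-free radioligand binding with bovine uterine membrane extracts, read 18 hours after dosing by scintillation counting. Loss of signal versus DMSO baseline indicates displacement. Primary screen run in duplicate at 25 uM, actives followed in concentration series.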
Chain of bovine Estrogen Receptor (ER), ESR1 (gene 407238) (P49884 whole entry, looked up): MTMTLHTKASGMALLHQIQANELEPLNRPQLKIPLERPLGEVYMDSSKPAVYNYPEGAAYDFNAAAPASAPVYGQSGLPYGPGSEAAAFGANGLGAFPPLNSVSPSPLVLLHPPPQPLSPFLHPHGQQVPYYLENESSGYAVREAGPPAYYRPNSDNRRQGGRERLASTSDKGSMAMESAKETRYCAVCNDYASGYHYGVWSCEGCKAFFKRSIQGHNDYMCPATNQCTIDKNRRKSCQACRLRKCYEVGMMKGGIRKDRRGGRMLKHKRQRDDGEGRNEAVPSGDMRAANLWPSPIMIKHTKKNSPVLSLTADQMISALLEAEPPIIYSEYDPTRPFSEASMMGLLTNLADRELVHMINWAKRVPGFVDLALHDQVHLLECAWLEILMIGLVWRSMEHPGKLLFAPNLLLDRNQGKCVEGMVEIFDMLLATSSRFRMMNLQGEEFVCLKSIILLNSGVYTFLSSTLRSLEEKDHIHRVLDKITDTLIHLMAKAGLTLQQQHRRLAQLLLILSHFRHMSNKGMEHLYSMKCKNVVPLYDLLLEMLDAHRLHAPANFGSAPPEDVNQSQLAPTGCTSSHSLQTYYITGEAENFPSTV

The target in experiment [2] is Estrogen receptor (Homo sapiens) (UniProt P03372). In words: NVS_NR_hER: NovaScreen (NVS) Nuclear Receptor Binding Assay for human Estrogen Receptor (ER) (AID 2283348). In a few lines: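 Scintillation signal from bound radioligand was measured 18 hours after chemical addition to cell-free MCF7 protein extracts, with DMSO as baseline. Activity was scored as signal loss; compounds ran first at 25 uM in duplicate.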
Chain of Estrogen receptor (Homo sapiens) (P03372 whole entry, looked up): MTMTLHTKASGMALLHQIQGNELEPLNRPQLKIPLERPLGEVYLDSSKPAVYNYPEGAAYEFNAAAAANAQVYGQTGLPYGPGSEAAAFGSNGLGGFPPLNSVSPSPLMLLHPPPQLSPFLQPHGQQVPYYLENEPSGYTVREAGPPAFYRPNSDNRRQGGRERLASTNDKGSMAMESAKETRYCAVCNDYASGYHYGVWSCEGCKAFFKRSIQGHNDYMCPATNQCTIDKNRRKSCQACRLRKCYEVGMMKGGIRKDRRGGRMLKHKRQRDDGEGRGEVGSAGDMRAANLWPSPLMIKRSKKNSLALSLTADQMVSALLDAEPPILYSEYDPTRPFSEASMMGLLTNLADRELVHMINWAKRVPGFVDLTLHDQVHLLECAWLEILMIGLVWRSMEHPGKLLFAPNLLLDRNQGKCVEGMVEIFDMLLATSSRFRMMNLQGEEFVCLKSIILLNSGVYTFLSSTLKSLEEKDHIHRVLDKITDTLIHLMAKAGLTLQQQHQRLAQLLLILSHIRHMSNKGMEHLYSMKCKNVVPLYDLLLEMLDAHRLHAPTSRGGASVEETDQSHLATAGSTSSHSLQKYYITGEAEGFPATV

Experiment [3] shares this target. In words: OT_ER_ERaERa_1440: Odyssey Thera (OT) 24-hour HEK293T Protein-Complementation Assay for Estrogen Receptor-alpha/-alpha Homodimer (AID 2283349).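 Further: hits raise fluorescence above DMSO for agonists and antagonists alike.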 In a few lines:
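Protein-fragment complementation between two human ERα ligand-binding domains (aa 310-547) in stably transfected HEK293T cells was monitored after 24 h treatment, using fluorescence intensity relative to vehicle controls.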

Experiment [4] has the same target. In words: OT_ER_ERaERa_0480: Odyssey Thera (OT) 8-hour HEK293T Protein-Complementation Assay for Estrogen Receptor-alpha/-alpha Homodimer (AID 2283351).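 Further: rise in fluorescence from reassembled reporter fragments on ERα LBD homodimer in nucleus or whole cell.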 In a few lines:
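HEK293T, stable ERα LBD (aa 310-547) PCA homodimer; 8 h compound exposure; fluorescence intensity, laser scanning cytometer; positive fitting direction, DMSO baseline.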

The target in experiment [5] is Estrogen receptor (Homo sapiens) + Estrogen receptor beta (Homo sapiens) (UniProt P03372+Q92731). In words: OT_ER_ERaERb_0480: Odyssey Thera (OT) 8-hour HEK293T Protein-Complementation Assay for Estrogen Receptor-alpha/-beta Heterodimer (AID 2283352). A digest of the protocol: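 HEK293T protein-fragment complementation assay of ER-alpha/ER-beta LBD heterodimerisation, read 8 h after dosing. Mean nuclear/cytoplasmic fluorescence intensity measured by laser scanning cytometry; gain of signal fitted relative to DMSO.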
Chain of Estrogen receptor (Homo sapiens) + Estrogen receptor beta (Homo sapiens) (P03372 whole entry, looked up, the tested form may be a part): as the sequence (P03372 whole entry, looked up) above
Chain of Estrogen receptor (Homo sapiens) + Estrogen receptor beta (Homo sapiens) (Q92731 whole entry, looked up, the tested form may be a part): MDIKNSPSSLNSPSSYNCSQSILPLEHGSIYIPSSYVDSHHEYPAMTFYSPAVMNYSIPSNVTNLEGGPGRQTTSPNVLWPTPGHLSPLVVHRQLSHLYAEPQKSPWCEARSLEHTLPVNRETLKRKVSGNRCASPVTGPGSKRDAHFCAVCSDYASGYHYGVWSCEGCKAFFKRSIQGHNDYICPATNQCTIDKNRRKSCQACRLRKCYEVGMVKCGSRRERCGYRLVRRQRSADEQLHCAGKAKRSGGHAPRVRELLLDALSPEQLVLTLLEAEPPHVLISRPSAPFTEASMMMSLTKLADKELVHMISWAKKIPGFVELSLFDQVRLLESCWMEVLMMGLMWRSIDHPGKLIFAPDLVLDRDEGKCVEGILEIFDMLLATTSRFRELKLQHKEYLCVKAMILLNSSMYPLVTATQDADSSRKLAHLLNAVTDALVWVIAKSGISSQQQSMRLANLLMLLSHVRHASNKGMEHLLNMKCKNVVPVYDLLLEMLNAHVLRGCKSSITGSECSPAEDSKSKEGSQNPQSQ

For experiment [6], the target named is human Constitutive Androstane Receptor (CAR), NR1I3 (gene 9970) (UniProt Q14994). As to the kind of experiment: NVS_NR_hCAR_Antagonist: NovaScreen (NVS) Nuclear Receptor Binding Assay for human Constitutive Androstane Receptor Antagonism (CAR) (AID 2283344). In a few lines: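 Cell-free TR-FRET binding read 1 h after dosing, antagonist mode; loss of signal versus DMSO baseline. Primary screen in duplicate at a single 25 uM; actives retested in concentration series.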
Chain of human Constitutive Androstane Receptor (CAR), NR1I3 (gene 9970) (Q14994 whole entry, looked up): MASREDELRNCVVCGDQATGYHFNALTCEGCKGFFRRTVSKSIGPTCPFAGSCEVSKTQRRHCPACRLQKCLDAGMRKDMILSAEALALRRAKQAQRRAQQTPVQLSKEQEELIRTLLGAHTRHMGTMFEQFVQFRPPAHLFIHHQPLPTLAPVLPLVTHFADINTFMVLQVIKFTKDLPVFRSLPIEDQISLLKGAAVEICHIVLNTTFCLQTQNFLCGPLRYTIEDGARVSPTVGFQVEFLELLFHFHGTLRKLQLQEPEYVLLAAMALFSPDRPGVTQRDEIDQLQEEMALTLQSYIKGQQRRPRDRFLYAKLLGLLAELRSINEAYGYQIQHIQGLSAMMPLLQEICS

For experiment [7], the target named is Bile acid receptor (Homo sapiens) (UniProt Q96RI1). In words: NVS_NR_hFXR_Antagonist: NovaScreen (NVS) Nuclear Receptor Binding Assay for human Farnesoid X Receptor Antagonism (FXR) (AID 2283350). In a few lines: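 Cell-free TR-FRET ligand-binding read-out on human FXR (NR1H4) in antagonist mode, measured 1 h after dosing. Primary screen in duplicate at 25 uM, actives retested in concentration series; signal loss scored versus DMSO.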
Chain of Bile acid receptor (Homo sapiens) (Q96RI1 whole entry, looked up): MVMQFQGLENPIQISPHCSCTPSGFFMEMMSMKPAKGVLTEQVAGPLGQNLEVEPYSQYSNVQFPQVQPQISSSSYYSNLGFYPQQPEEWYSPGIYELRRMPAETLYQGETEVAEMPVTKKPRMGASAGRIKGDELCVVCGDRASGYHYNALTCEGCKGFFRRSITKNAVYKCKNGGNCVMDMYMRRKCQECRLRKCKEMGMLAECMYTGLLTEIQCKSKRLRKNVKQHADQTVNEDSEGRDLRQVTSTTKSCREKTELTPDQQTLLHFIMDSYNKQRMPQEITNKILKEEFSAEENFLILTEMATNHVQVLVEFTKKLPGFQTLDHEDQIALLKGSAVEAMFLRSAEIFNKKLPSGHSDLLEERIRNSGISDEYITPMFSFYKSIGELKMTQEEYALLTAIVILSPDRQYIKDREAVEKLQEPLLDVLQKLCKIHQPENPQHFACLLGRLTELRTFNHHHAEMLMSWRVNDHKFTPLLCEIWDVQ

Experiment [8] has as its system guinea pig Histamine Receptor (H2), gene 100729734. As to the kind of experiment: NVS_GPCR_gH2: NovaScreen (NVS) G Protein-Coupled Receptor Assay for guinea pig Histamine Receptor (H2) (AID 2283342). A digest of the protocol:
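Radioligand displacement on guinea pig striatal membranes, 1 h after dosing, filter-based scintillation counting; loss of signal versus DMSO. Single-point screen at 25 uM in duplicate, then concentration-response up to 50 uM.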

The test system of another experiment is NCBI gene 100848466. As to the kind of experiment: NVS_NR_bPR: NovaScreen (NVS) Nuclear Receptor Binding Assay for bovine Progextron Receptor (PR) (AID 2283343).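 On AC50: actives lower bound radioligand signal below DMSO meaning displacement of the label.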 A digest of the protocol: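 Membranes from bovine uterus; radiolabelled ligand plus test chemical; 18 h; scintillation read-out. Activity = signal loss vs DMSO. Primary: 25 uM, duplicate; secondary: concentration series.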

The target of experiment [9] is chimpanzee Androgen Receptor (AR), AR (gene 747460) (UniProt O97775). As to the kind of experiment: NVS_NR_cAR: NovaScreen (NVS) Nuclear Receptor Binding Assay for chimpanzee Androgen Receptor (AR) (AID 2283346).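 Further: radioligand displacement from AR measured by scintillation counting in a cell-free assay; a loss of bound radioligand signal versus DMSO counts as binding.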 In a few lines:
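Cell-free competition binding with insect-cell (Sf9/Sf21) extracted chimpanzee AR; scintillation signal from lysate at 72 h. Screened in duplicate at 25 uM, then concentration-response for actives; fitting relative to DMSO.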

Chain of chimpanzee Androgen Receptor (AR), AR (gene 747460) (O97775 whole entry, looked up): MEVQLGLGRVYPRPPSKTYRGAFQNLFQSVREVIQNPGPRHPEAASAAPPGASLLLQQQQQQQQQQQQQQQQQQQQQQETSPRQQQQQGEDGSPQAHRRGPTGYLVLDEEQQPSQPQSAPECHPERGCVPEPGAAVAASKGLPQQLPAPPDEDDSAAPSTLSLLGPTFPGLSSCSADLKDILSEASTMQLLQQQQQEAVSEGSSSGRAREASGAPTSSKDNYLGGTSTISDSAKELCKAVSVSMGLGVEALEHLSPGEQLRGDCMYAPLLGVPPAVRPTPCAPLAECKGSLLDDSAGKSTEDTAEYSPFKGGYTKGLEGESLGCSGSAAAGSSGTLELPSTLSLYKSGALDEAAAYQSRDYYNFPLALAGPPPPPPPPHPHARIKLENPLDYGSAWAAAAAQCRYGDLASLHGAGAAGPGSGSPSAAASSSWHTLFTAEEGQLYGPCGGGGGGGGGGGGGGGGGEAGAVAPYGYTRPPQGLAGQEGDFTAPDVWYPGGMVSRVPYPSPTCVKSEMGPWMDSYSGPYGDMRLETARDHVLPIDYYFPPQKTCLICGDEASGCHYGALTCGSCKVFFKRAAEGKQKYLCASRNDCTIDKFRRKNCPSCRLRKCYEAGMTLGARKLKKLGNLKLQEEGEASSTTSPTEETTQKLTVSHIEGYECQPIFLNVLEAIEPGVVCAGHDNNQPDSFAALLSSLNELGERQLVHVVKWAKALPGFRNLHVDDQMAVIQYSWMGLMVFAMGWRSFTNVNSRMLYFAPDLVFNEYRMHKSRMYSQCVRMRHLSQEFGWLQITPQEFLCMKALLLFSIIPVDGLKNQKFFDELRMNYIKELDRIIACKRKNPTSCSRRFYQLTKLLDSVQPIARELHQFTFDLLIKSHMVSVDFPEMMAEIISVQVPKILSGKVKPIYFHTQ

With `CCCCCCCCCCCCCCCCCC(=O)O`, the compound was classed as inactive in experiment [1], in [3] and in experiment [4]. Also, in experiment [2], the AC50 was 17.2 µM (active).

Consider `CC(C)c1ccc(C(=O)N=C(N)N)cc1S(C)(=O)=O`, for which the result in [1], in experiment [3] and in experiment [5] was inactive.

Turning to `COc1cc(-c2nc(NC(=O)c3cc4cc(C)cc(C)c4n3CC(=O)O)sc2CCC2CCCCC2)c(OC)cc1Cl`, in [6], the AC50 is 3.54 µM (active). Further, the compound was called inactive in experiment [1], in experiment [3], in experiment [7], in [4] and in experiment [5].

Consider `CCCc1cc(=O)[nH]c(=S)[nH]1`, for which the results for the AC50 in experiment [1] and in experiment [2] were 25 µM (active) and 11.2 µM (active), respectively. The compound was classed as inactive in [3] and in [4].

In the case of `COc1ccc2c(c1)c(CC(=O)O)c(C)n2C(=O)c1ccc(Cl)cc1`, the compound was classed as inactive in experiment [1], in experiment [2] and in experiment [3].

Regarding `CCCCCCCCCCC`, the result in experiment [6], in experiment [3], in experiment [4] and in [5] was inactive.

In the case of `CN[C@H]1CC[C@@H](c2ccc(Cl)c(Cl)c2)c2ccc(S(N)(=O)=O)cc21`, the result in [1], in experiment [3] and in experiment [4] was inactive.

As for `CN1CCN(Cc2cc(-c3ccc4[nH]c(=O)oc4c3)co2)[C@@H](c2ccc(F)cc2)C1`, the AC50 in experiment [8] was 0.445 µM (active). Further, the compound was classed as inactive in [1].

Consider `O=C(OCCCCCOC(=O)c1ccccc1)c1ccccc1`, for which the compound was called inactive in experiment [6], in experiment [3] and in experiment [4].

`Cc1ccc(C(C)C)c(O)c1`: the compound was called inactive in [6], in [3], in experiment [4] and in experiment [5].

Take `CCCCC(CC)COC(=O)CC(C(=O)OCC(CC)CCCC)S(=O)(=O)O` (stereo not given): the values for the AC50 (with NCBI gene 100848466; in experiment [9]) were 10.9 µM (active) and 17.7 µM (active), respectively. In addition, the outcome in experiment [1], in [2] and in experiment [3] was inactive.

On to `Cc1nc(-c2ccc3c(c2)CCN(CCC2CCC(NC(=O)/C=C/c4ccc(F)cc4)CC2)CC3)no1` (stereo not given), for which, in experiment [8], the AC50 was 0.216 µM (active). Besides, the call in experiment [6], in experiment [1], in experiment [9], in experiment [2], in experiment [3] and in [7] was inactive. The compound was called inactive in experiment [4] and in experiment [5].

As for `CCOc1ccc2c(c1)C(C)=CC(C)(C)N2`, the concentration at half-maximal activity (AC50) with NCBI gene 100848466 is 25 µM (active); in [2], 39.2 µM (active). The result in experiment [3] and in experiment [4] was inactive.

Turning to `CCCCc1ccc2c(n1)[C@@H](c1ccc(OC)cc1C[C@H](C)C(=O)O)[C@H](C(=O)O)[C@H]2c1ccc2c(c1)OCO2`, the outcome in experiment [6], in [3], in experiment [4] and in experiment [5] was inactive.

`Oc1ccc2ccccc2c1N=Nc1ccccc1`: the compound was called inactive in [1], in [3] and in experiment [4].

With `Cc1ccc(Cl)cc1`, the result in [1], in [3], in [7] and in experiment [4] was inactive.

As to `CCCCCCC(=O)OCC`, the call in experiment [1], in experiment [2], in [3], in experiment [4] and in experiment [5] was inactive.

Turning to `Cc1cccc(Nc2cc(Cl)nc(SCC(=O)O)n2)c1C`, the result in experiment [1], in experiment [2], in experiment [3] and in experiment [4] was inactive.

As to `COC(=O)c1ccc(O)cc1`, the result in experiment [1], in experiment [2], in experiment [3] and in experiment [4] was inactive. In addition, in experiment [5], the AC50 is 50 µM (active).

`NC(=O)Cn1c(=O)cc(CCN2CCN(c3nccc4sccc34)CC2)c2ccc(F)cc21`: in experiment [8], the AC50 is 1.82 µM (active). The compound was called inactive in experiment [3] and in experiment [4].

`O=C(O)Cc1ccccc1Nc1c(Cl)cccc1Cl`: the result in experiment [1], in experiment [2], in experiment [3] and in [5] was inactive.

`O=[N+]([O-])C(CO)(CO)CO`: the compound was called inactive (in the experiment with NCBI gene 100848466; in experiment [3]; in experiment [4]).

Take `CCCCCCCCCCCC(=O)OC`: the outcome in experiment [6], in experiment [3], in [7], in experiment [4] and in experiment [5] was inactive.

Consider `Nc1ccccc1N`, for which the outcome in experiment [1], in experiment [3] and in experiment [4] was inactive.

In the case of `CNCc1cc(F)ccc1Oc1ccc(Cl)c(Cl)c1`, the compound was classed as inactive in experiment [1], in experiment [3] and in experiment [4]. Also, the AC50 in experiment [9] is 16.6 µM (active).

For `CCCCCCCC=O`, the compound was classed as inactive in experiment [1], in experiment [3], in [4] and in [5].

For the compound `CCc1c(C(=O)NN2CCCCC2)nn(-c2ccc(Cl)cc2Cl)c1-c1ccc(Br)cc1`, the compound was classed as inactive in experiment [8], in experiment [6], in experiment [1], in experiment [3], in experiment [4] and in experiment [5].

Regarding `COc1ccc(S(=O)(=O)N2C(=O)[C@@](c3ccccc3OC)(N3C[C@H](O)C[C@H]3C(=O)N(C)C)c3cc(Cl)ccc32)c(OC)c1`, the outcome in experiment [1], in experiment [2], in experiment [3] and in experiment [4] was inactive. Further, the half-maximal activity concentration (AC50) in experiment [9] was 13.8 µM (active).

As for `COc1cc(C=O)ccc1O`, the compound was called inactive in experiment [1], in experiment [3], in experiment [7], in experiment [4] and in experiment [5]. Also, the half-maximal activity concentration (AC50) in experiment [2] is 38.6 µM (active).

For the compound `Nc1ccc2c(c1)C(=O)c1ccccc1C2=O`, the concentration at half-maximal activity (AC50) in experiment [9] is 19.8 µM (active). For the same compound, the call in [2] and in experiment [3] was inactive.

For `C[Si]1(C)O[Si](C)(C)O[Si](C)(C)O[Si](C)(C)O1`, the result in experiment [2], in experiment [3], in experiment [4] and in experiment [5] was inactive.

With `CC(=O)C(C)=CC1C(C)=CCCC1(C)C` (stereo not given), the compound was classed as inactive in experiment [2], in [3] and in experiment [4].

As for `Cc1ccc(C)c(O)c1C`, the compound was called inactive in [3] and in [4].

Regarding `Cc1cc(=O)[nH]c(=S)[nH]1`, the compound was called inactive in experiment [3] and in experiment [4].

Regarding `C[C@]12C=CC(=O)C=C1CC[C@@H]1[C@@H]2C(=O)C[C@@]2(C)[C@H]1CC[C@]2(O)C(=O)CO`, the half-maximal activity concentration (AC50) in experiment [9] was 14.8 µM (active). Also, the result in [2], in experiment [3] and in experiment [4] was inactive.

By AC50 is commonly meant the concentration at which the activity in the assay is half-maximal.

(Values after PubChem BioAssay (EPA / NIEHS).)
